Among the test systems are HCT-15 colon; HT29 colon; SNB-75 CNS; SNB-19 CNS; U251 CNS; PC-3 prostate; SK-MEL-5 melanoma; UACC-62 melanoma; LOX IMVI melanoma; SK-MEL-28 melanoma.
Common to all, as to experiment: NCI-60 one-dose screen, 48 h (100 = growth as untreated, 0 = no growth, -100 = all killed)
Conditions in all cases: 10 µM unless noted

The panel holds about 83,000 compounds, 20% with a hit somewhere; the sample as a whole holds those more often.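 Single-dose data. Exposure time 48 hours. Values below 10 considered active.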 Unmarked numbers belong to inactive results. The source made the active and inactive calls.

The text below walks through data of PubChem BioAssay (NCI).

For `COCCNC(=O)Cc1cc(-c2ccc(Cl)cc2)n(-c2ccccc2)c1C`, the growth is 81.8% in the test with HCT-15 colon; 84.8% with HT29 colon; 68.5% in the test on SNB-75 CNS; 79.2% in the test on SNB-19 CNS; 84.5% in the test on U251 CNS; 81% with PC-3 prostate. In addition, the growth with SK-MEL-5 melanoma is 79.3%; with UACC-62 melanoma it was 59.4%; in the test with LOX IMVI melanoma it was 85.5%; in the test with SK-MEL-28 melanoma it was 103%.
Regarding `Nc1c(C(=O)c2ccc(Cl)cc2)sc(Nc2ccccc2)c1-c1nc2ccccc2s1`, the growth in the test on HCT-15 colon was 39.7%; in the test on HT29 colon, 17.9%; in the test with SNB-75 CNS it was 18.1%; in the test on SNB-19 CNS, 62.1%; in the test on U251 CNS, 4.94% (active); in the test on PC-3 prostate it was 10.3%. In addition, the growth was 55.1% with SK-MEL-5 melanoma, 7.88% (active) in the test on UACC-62 melanoma, 17.8% in the test on LOX IMVI melanoma and 42.6% in the test on SK-MEL-28 melanoma.
With `COc1ccc2c(c1)c(-c1nc(-c3cn(C)c4ccncc34)cs1)cn2C`, the growth in the test on HCT-15 colon was -22.1% (active); in the test with HT29 colon, -58.1% (active); in the test with SNB-75 CNS, 120%; with SNB-19 CNS it was 20.9%; in the test with U251 CNS, -74.9% (active); with PC-3 prostate, -17.1% (active). For the same molecule, the growth is -22.8% (active) with SK-MEL-5 melanoma, 107% with UACC-62 melanoma, -92.3% (active) in the test on LOX IMVI melanoma and 86.8% in the test with SK-MEL-28 melanoma.
As to `COc1ccc(C(=O)C2OC3=C(C(=O)CC(C)(C)C3)C2c2cccc(Oc3ccccc3)c2)cc1` (stereo not given), the growth was 89.3% with HCT-15 colon; 91.1% in the test on HT29 colon; 86.9% in the test with SNB-75 CNS; 92.8% in the test with SNB-19 CNS; 88.9% in the test on U251 CNS; 81.3% with PC-3 prostate. The growth in the test on SK-MEL-5 melanoma is 90.7%; in the test with UACC-62 melanoma it was 72.6%; in the test on LOX IMVI melanoma it was 92.3%; in the test with SK-MEL-28 melanoma, 103%.
Take `COc1ccc2c(c1)C(c1c[nH]c3ccccc13)(c1c[nH]c3ccccc13)CCO2`: the growth in the test on HCT-15 colon was 41.8%; with HT29 colon, 23.8%; with SNB-75 CNS it was 28%; in the test on SNB-19 CNS, 66.4%; with U251 CNS, 42.2%; in the test with PC-3 prostate, 31%. For the same molecule, the growth with SK-MEL-5 melanoma is 66.2%; with UACC-62 melanoma, 44.9%; in the test on LOX IMVI melanoma, 42.6%; in the test with SK-MEL-28 melanoma, 54.2%.
Consider `c1ccc(Cn2cc3c(c2)-c2nc(Nc4ccccc4)ncc2CC3)cc1`, for which the growth with HCT-15 colon was 116% [100 µM]; with HT29 colon it was 117% [100 µM]; in the test with SNB-75 CNS, 63.7% [100 µM]; in the test on SNB-19 CNS, 84.1% [100 µM]; in the test on U251 CNS, 69.1% [100 µM]; in the test with PC-3 prostate it was 72.8% [100 µM]. In addition, the growth is 79.4% [100 µM] in the test with SK-MEL-5 melanoma, 82.7% [100 µM] in the test with UACC-62 melanoma, 85.6% [100 µM] with LOX IMVI melanoma and 92.5% [100 µM] in the test on SK-MEL-28 melanoma.
In the case of `COc1cc2c(cc1-c1c(C)noc1C)ncc1nc(C3CCOCC3)n(C3CCC(OC(F)F)CC3)c12` (stereo not given), the growth with HCT-15 colon is 33.2%; in the test on HT29 colon it was 25.9%; in the test on SNB-75 CNS it was 12.9%; in the test with SNB-19 CNS, 75.3%; in the test with U251 CNS, 75.8%; with PC-3 prostate, 44.8%. The growth in the test with SK-MEL-5 melanoma was 27.2%; in the test on UACC-62 melanoma, 25.4%; with LOX IMVI melanoma it was 24%; with SK-MEL-28 melanoma, 71.1%.
With `COc1nc2ccccc2cc1/C=C1/C=C(c2ccccc2)NC1=O`, the growth with HCT-15 colon is 30.3%; in the test on HT29 colon, 10%; in the test with SNB-75 CNS, 28.8%; in the test with SNB-19 CNS, 43.4%; in the test with U251 CNS it was 31%; with PC-3 prostate it was 55.1%. Moreover, the growth in the test on SK-MEL-5 melanoma was 39.4%; with UACC-62 melanoma, 32.1%; with LOX IMVI melanoma it was 38.8%; in the test on SK-MEL-28 melanoma it was 58.9%.
As for `OC1CSSC1Cn1cnc2c(Nc3ccc(F)c(Cl)c3)ncnc21` (stereo not given), the growth in the test on HCT-15 colon is 92.5%; with HT29 colon, 83.2%; in the test with SNB-75 CNS it was 114%; in the test on SNB-19 CNS, 90.4%; in the test with U251 CNS, 84.3%; in the test on PC-3 prostate, 80.5%. Also, the growth was 88.2% with SK-MEL-5 melanoma, 16.3% with UACC-62 melanoma, 47.9% with LOX IMVI melanoma and 78.3% in the test on SK-MEL-28 melanoma.
`COc1ccc(-c2cc(-c3ccc(Nc4nc(Nc5ccc(Cl)cc5)nc(Nc5ccc(Cl)cc5)n4)cc3)no2)cc1`: the growth in the test on HCT-15 colon is 76.1%; in the test on HT29 colon, 78.9%; in the test on SNB-75 CNS, 89.1%; with SNB-19 CNS, 107%; in the test on U251 CNS, 62.4%; in the test on PC-3 prostate, 60.5%. For the same molecule, the growth in the test with SK-MEL-5 melanoma is 73%; in the test on UACC-62 melanoma, 101%; with LOX IMVI melanoma, 76.3%; with SK-MEL-28 melanoma, 89.7%.
With `Nc1nc(N)c2c(n1)NC(c1ccc3c(c1)OCO3)CC(c1cccc(Nc3ccncc3)c1)=N2` (stereo not given), the growth is 98.4% with HCT-15 colon; 61.3% in the test with HT29 colon; 66.9% with SNB-75 CNS; 94.5% in the test on SNB-19 CNS; 80.8% in the test with U251 CNS; 50.8% with PC-3 prostate. Besides, the growth with SK-MEL-5 melanoma is 90%; with UACC-62 melanoma, 87.6%; in the test with LOX IMVI melanoma, 48.5%; with SK-MEL-28 melanoma, 108%.
In the case of `CC(=O)OCC(=O)O[C@@H]1C[C@]2(C(C)C)O[C@@]1(C)[C@@H]1CC[C@@H](C)[C@H]1[C@@H]2OC(=O)/C=C/c1ccccc1`, the growth with HCT-15 colon was 81.4%; with HT29 colon it was 82.3%; in the test on SNB-75 CNS, 62.3%; in the test on SNB-19 CNS, 86.6%; in the test with U251 CNS it was 74.7%; with PC-3 prostate, 58.6%. The growth in the test on SK-MEL-5 melanoma is 74.4%; in the test with UACC-62 melanoma, 81%; with LOX IMVI melanoma it was 90.2%; in the test on SK-MEL-28 melanoma, 102%.
As to `COc1ccc(NC(=O)c2ccc(Cl)cc2Cl)cc1`, the growth with HCT-15 colon was 94%; in the test with HT29 colon it was 100%; in the test on SNB-75 CNS it was 89.9%; with SNB-19 CNS it was 104%; in the test with U251 CNS, 92.2%; with PC-3 prostate it was 98.8%. For the same molecule, the growth was 92.3% with SK-MEL-5 melanoma, 96.3% with UACC-62 melanoma, 98.2% in the test with LOX IMVI melanoma and 105% in the test with SK-MEL-28 melanoma.
